Measured values: ChEMBL document CHEMBL4513135, “CO-ADD screening of IQOG CSIS (Spain) compounds”
Values joined by “and” are separate entries in the source; they are usually repeats but may differ in a detail not shown here. Equal values may be shown once. Entries with a potency or affinity are not part of this list.

Key:
[1] = tested on: Klebsiella pneumoniae; conditions: Concentration 32 ug.mL-1, ASSAY_TEST Inhibition of Bacterial Growth, detection method Absorption (OD600), MEDIA CAMHB, plate type 384well, NBS, CORNING #3640, time 18 hr
[2] = tested on: Candida albicans; conditions: 32 ug/mL
[3] = tested on: Cryptococcus neoformans; conditions: Concentration 32 ug.mL-1; ASSAY_TEST Inhibition of Fungal Growth; detection method Resazurin; Absorption (OD600-OD570); plate type 384well; NBS; CORNING #3640

| Compound | Inhibition [1] | Inhibition [2] | Inhibition [3] | Inhibition ([1]; 32 ug/mL) |
| --- | --- | --- | --- | --- |
| CC(=O)Oc1cccc(C=C2N=C(c3ccccc3)OC2=O)c1 | 1.18% | 2.1% | -5.65% |  |
| COC1(N)Oc2ccc3ccccc3c2C(c2ccccc2)C1(Br)C#N (stereo not given) | -5.7% | 8.36% | -6.17% |  |
| Cl.OCC1CCN(Cc2ccccc2)CC1 | 15.06% | 1.47% | -2.26% |  |
| Cn1ccnc1C1c2ccc3cccnc3c2Oc2nc3c(c(N)c21)CCCCC3 (stereo not given) | 9.25% | 2.52% | -79.42% |  |
| Nc1c2c(nc3c1C(c1ccc([N+](=O)[O-])cc1)c1ccc4ccccc4c1O3)CCCC2 (stereo not given) | -17.7% | -1.86% | -5.85% |  |
| Cl.Nc1c2c(nc3c1C(c1c(Cl)cccc1Cl)c1ccc4ccccc4c1O3)CCCC2 (stereo not given) | 3.98% | -1.11% | -3.69% |  |
| C#CCN(C)c1nc(OC)c(C#N)cc1C#N | 1.2% | 2.65% | -43.21% |  |
| C#CCN(C)Cc1cc2cc(OCCCC3CCN(C(=O)OC(C)(C)C)CC3)ccc2n1C | -9.9% | 1.82% | -6.45% |  |
| COC(=O)C(=Cc1ccc(OC)cc1)NC(C)=O | 12.98% | -0.11% | -2.55% |  |
| C#CCN(C)c1nc(N)c(C#N)cc1C#N |  |  |  | 17.2% and 7.82% |
| CCOC(=O)c1c(C)nc(/N=N/c2nc(C)c(C(=O)OCC)c(-c3ccccc3)c2C#N)c(C#N)c1-c1ccccc1 | 0.93% | -1.11% | -2.65% |  |
| COc1ccc(-c2c(C#N)c(=O)oc3c2ccc2ccccc23)cc1 |  | 2.65% and 6.62% |  | 4.75% and -0.52% |
| CC(=O)Nc1nn(C)c2nc3nc4c(c(N)c3cc12)CCCC4 |  |  |  | 12.62% and 9.74% |
| Cc1ccc(C2CC2(N)C(=O)O)cc1.Cl (stereo not given) | 13.97% | 1.46% | -7.69% |  |
| Cn1c(CO)cc2cc(OCCCC3CCN(Cc4ccccc4)CC3)ccc21 | -2.86% | 2.07% | -53.31% |  |
| Cc1cc(Br)cc(C)c1NC=C(C#N)C#N | -18.28% | 1.62% | -6.77% |  |
| COc1cc(C2C(C#N)=C(N)Oc3ccc4ccccc4c32)ccc1O (stereo not given) | 5.47% | 0.23% | -49.89% |  |

| Compound | Inhibition [1] | Inhibition [2] | Inhibition [3] | Inhibition ([1]; 32 ug/mL) |
| --- | --- | --- | --- | --- |
| CCOC(=O)C1=C(C)OC(N)=C(C#N)C1c1ccc([N+](=O)[O-])cc1 (stereo not given) | 12.45% | -0.07% | -64.89% |  |
| CN(C)c1nc2nc3c(c(N)c2c(-c2ccccc2)c1C#N)CCCC3 | 5.15% | 1.47% | -62.72% |  |
| C#CCNc1nc(NCCC2CCN(Cc3ccccc3)CC2)c(C#N)cc1C#N | -4.95% | 3.57% | -89.93% |  |
| COc1ccc(CNNC(=O)c2cc3ccccc3[nH]2)cc1O | 4.75% | 0.7% | 0.55% |  |
| COc1ccccc1C1C(C#N)=C(N)Oc2ccc3ccccc3c21 (stereo not given) | 9.04% | 2.24% | -18.76% |  |
| N#Cc1cc2c(N)c3c(nc2nc1Cl)CCCC3 | 24.47% | 2.63% | -42.44% |  |
| COc1cccc(C2c3c(ccc4ccccc34)OC(=N)C2(Br)C#N)c1 (stereo not given) |  |  |  | 14.84% and 5.04% |
| O=C(O)/C(=C\c1ccccc1)NC(=O)c1ccccc1 | 17.85% | 1.39% | -3.88% |  |
| CC#CCN(Cc1ccccc1)c1nc(N)c(C#N)c(-c2ccccc2)c1C#N | -4.62% | 3.12% | -26% |  |
| N#Cc1c(N)nc2[nH]nc(N)c2c1-c1ccccc1 | 17.63% | 0.49% | -62.75% |  |
| N#Cc1cc(C#N)c(N2CCCC2)nc1N1CCCC1 | 22.43% | -0.31% | -5.24% |  |
| O=C(N/N=C/c1cccc(Cl)c1)c1cc2ccccc2[nH]1 | -14.42% | -0.35% | -2.87% |  |
| O=C(N/N=C/c1ccc(Cl)cc1)c1cc2ccccc2[nH]1 | -19.43% | 3.28% | -0.9% |  |
| O=C(Cc1c[nH]c2ccccc12)N/N=C/c1ccco1 | 10.08% | -1.03% | -6.47% |  |
| CN(C)c1ccc(C(=NNC(=O)c2cc3ccccc3[nH]2)c2ccc(N(C)C)cc2)cc1 | -1.36% | -0.9% | -8.51% |  |
| COc1ccccc1C1c2c(ccc3ccccc23)OC(=N)C1(Br)C#N (stereo not given) | 13.77% | 5.01% | -63.67% |  |
| O=C1OC(c2ccccc2)=NC1=Cc1ccccc1Cl | 11.08% | 1.66% | -1.51% |  |
